Experimental data as given in PubChem BioAssay (NCATS).
Inconclusive results are not listed. Activity calls are given as the source filed them. Unless noted, the call rests on the fitted dose curve; in most records, active means well fitted curve in the direction sought with a large enough effect; inconclusive means small, poorly fitted or top-dose-only effect, or another doubt; inactive means no such curve, though single readings can be large; an effect the other way counts as inactive or inconclusive.

Tests used:
[1] = AP1 Signaling Pathway (AID 357; active means well fitted curve in either direction with a large enough effect, not every such curve was filed as active; further: on the % scale 0 is the no-effect control and ±100 the full control effect); conditions: ME-180 AP-1-bla reporter, EGF-induced, beta-lactamase ratio, 5 h; at 17.2 µM (top of the series) unless noted
In short: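 ME-180 cells with beta-lactamase reporter under AP-1 response element, stimulated with EC50 EGF; compounds tested in titration series, 5 h at 37 °C. CCF4 substrate added 2.5 h at room temperature; 460/530 nm emission ratio gave %activity and AC50.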

[2] = target: Glucocorticoid receptor (Homo sapiens) (UniProt P04150); assay: GR-GFP Redistribution (AID 450;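 active means compounds whose dose series gives a full or clear partial fitted curve of increased nuclear translocation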; further: potency means the concentration at half of the fitted maximal effect)
Glucocorticoid receptor (Homo sapiens), sequence (P04150 whole entry, looked up, the tested form may be a part): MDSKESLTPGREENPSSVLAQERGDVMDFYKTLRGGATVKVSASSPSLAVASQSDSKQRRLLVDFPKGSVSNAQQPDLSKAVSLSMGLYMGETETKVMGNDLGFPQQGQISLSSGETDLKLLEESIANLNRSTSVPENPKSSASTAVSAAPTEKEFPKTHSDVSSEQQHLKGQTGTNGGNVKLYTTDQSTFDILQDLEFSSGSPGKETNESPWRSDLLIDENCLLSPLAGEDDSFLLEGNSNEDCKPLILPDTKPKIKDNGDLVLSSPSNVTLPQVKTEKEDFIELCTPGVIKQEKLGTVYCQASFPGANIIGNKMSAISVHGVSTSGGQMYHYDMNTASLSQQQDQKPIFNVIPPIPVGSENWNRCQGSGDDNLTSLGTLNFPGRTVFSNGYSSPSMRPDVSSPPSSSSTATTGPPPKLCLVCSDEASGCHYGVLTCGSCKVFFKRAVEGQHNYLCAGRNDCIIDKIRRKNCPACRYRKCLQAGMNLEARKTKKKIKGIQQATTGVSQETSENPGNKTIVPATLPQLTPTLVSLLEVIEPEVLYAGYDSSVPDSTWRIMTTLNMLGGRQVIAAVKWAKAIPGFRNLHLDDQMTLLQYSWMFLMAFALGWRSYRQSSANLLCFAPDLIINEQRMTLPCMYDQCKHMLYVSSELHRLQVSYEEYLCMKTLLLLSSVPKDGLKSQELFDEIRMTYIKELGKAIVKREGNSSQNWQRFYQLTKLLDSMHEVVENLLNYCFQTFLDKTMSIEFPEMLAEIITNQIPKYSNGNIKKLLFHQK

[3] = qHTS Assay for Identification of Small Molecule Agonists for Hypoxia Response Element Signaling Pathway (AID 914; active means well fitted activation curve with a large enough effect in the signal ratio, with a control signal flat, not every such curve was filed as active; the % refers to the signal ratio; further: % of control where 0% means no effect); conditions: ME-180 HRE-bla reporter, beta-lactamase ratio, CoCl2, 17 h; activation: hits give high values
In short: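 Cells were plated overnight, pin-dosed with compound in a titration series, co-stimulated with EC50 CoCl2 and incubated 17 hours at 37 degrees Celsius. CCF4 substrate was then loaded, and AC50 values came from the 460nm/530nm ratio.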

[4] = target: Cytochrome P450 1A2 (Homo sapiens) (UniProt P05177); assay: p450-cyp1a2 (AID 410; calls by dose curve; further: potency means the concentration at half of the fitted maximal effect;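 on activity change, negative = inhibition: -100% = full effect of reference inhibitor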)
Cytochrome P450 1A2 (Homo sapiens), sequence (P05177 whole entry, looked up): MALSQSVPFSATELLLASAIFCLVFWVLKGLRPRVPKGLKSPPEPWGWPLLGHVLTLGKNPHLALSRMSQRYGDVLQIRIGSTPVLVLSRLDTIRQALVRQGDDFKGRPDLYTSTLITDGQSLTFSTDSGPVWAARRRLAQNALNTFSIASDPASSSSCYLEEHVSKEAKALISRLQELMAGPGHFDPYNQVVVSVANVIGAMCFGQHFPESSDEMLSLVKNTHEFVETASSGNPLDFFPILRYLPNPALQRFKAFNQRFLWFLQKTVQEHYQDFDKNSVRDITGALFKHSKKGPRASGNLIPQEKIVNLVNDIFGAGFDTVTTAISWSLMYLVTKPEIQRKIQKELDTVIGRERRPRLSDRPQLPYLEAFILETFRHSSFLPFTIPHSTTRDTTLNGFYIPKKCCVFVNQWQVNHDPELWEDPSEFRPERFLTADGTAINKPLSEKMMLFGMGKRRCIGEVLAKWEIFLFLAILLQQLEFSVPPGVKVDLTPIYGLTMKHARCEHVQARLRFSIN
In short: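 Read-out is luminescence from luciferin produced by CYP1A2 demethylation of Luciferin-ME (100uM, at Km). Detection reagent stopped the 60 min NADPH-dependent reaction; signals were normalized to 57 uM furafylline.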

[5] = Stat Signaling Pathway (AID 446; active means well fitted curve in either direction with a large enough effect, not every such curve was filed as active;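 further: ME-180 cervical cancer cells given 40 pM IL-6 alongside compound; SIE-controlled beta-lactamase reporter measured as 460/530 nm FRET emission ratio; on the % scale 0 is the no-effect control and ±100 the full control effect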); conditions: ME-180 (cervical carcinoma) SIE beta-lactamase reporter, IL-6 stimulated, 5 h; at 17.2 µM (top of the series) unless noted
In short: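 Overnight-plated ME-180 cells bearing a STAT Inducible Element beta-lactamase reporter; 5 h co-exposure to compound and 40 pM IL-6; values normalized to 300 pM IL-6 and 125 nM JAK inhibitor controls.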

[6] = target: 3',5'-cyclic-AMP phosphodiesterase 4B (Homo sapiens) (UniProt Q07343); assay: qHTS Assay for Inhibitors of PDE-IV (AID 607; active means well fitted activation curve with a large enough effect in the main read-out, with a control signal flat, not every such curve was filed as active; further: % of control where 0% means no effect)
3',5'-cyclic-AMP phosphodiesterase 4B (Homo sapiens), sequence (Q07343 whole entry, looked up): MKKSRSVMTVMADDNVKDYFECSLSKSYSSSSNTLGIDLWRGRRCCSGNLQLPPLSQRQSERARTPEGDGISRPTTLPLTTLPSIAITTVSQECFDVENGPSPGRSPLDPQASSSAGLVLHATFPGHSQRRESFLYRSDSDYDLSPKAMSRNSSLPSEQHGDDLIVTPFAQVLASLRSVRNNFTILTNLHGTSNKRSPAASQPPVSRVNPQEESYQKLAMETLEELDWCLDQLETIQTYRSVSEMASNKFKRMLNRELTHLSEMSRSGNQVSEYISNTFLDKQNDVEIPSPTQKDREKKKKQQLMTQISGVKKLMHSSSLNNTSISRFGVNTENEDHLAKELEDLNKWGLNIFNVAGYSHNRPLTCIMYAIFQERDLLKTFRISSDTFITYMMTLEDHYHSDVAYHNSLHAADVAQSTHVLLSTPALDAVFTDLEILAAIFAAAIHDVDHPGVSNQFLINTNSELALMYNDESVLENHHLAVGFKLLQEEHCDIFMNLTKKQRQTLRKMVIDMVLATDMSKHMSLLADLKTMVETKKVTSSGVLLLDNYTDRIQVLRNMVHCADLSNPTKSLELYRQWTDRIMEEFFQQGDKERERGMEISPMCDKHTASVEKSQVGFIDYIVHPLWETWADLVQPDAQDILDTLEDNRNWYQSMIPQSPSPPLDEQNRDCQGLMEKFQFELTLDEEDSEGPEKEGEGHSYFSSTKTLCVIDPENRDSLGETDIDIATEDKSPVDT
In short: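 Live HEK293 cells with a modified cyclic nucleotide-gated (CNG) channel report intracellular cAMP via membrane-potential dye fluorescence (ex 535/em 590 nm). Endogenous PDE-IV was targeted. Compounds were tested at up to 22.9 uM final; RO 20-1724 100 uM served as control.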

[7] = target: Guanine nucleotide-binding protein G(i) subunit alpha-1 (Homo sapiens) (UniProt P63096); assay: qHTS Assay for Inhibitors of RGS12 GoLoco Motif Activity (Green Fluorophore) (AID 879);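 further: 0% = labeled peptide with Gαi1 and full inhibition = labeled peptide alone without protein; negative values mean loss of peptide binding seen as reduced polarization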
Guanine nucleotide-binding protein G(i) subunit alpha-1 (Homo sapiens), sequence (P63096 whole entry, looked up): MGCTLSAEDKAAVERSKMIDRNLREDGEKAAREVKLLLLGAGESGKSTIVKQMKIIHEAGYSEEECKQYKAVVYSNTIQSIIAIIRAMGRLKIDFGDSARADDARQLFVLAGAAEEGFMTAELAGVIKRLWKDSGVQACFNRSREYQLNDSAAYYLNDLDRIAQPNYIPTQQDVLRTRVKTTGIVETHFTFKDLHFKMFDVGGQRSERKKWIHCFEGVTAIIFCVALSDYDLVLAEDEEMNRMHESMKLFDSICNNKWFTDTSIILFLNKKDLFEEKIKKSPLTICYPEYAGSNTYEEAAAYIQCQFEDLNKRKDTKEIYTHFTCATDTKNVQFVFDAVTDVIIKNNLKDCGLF
In short: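 A drop in FITC polarization marked displacement of the FITC-tagged RGS12 GoLoco peptide (10 nM) from Gαi1 (50 nM). Compounds were incubated 10 min at room temperature in Tris pH 7.5 buffer containing 150 mM NaCl, 0.1 mM GDP and 0.05% NP40; unlabeled peptide titration served as control.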

[8] = qHTS Assay for Identification of Small Molecule Agonists for Thrombopoietin (TPO) Signaling Pathway (AID 917); further: on the % scale 0 is the no-effect control and ±100 the full control effect
In short: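 Human TPO receptor–transfected Ba/F3 cells (murine, IL-3-dependent) in IL-3-deficient medium; compounds plus TPO at EC50, 26 pM final; 24 hrs, 37 C; GpIIb-luciferase luminescence after 10 min RT detection.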

[9] = target: Muscarinic acetylcholine receptor M1 (Rattus norvegicus) (UniProt P08482); assay: qHTS Assay for Antagonists of Acetylcholine Muscarinic M1 Receptor: Kinetic Measurement of Intracellular Calcium Response (AID 943);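 further: Fluo-4 calcium signal as peak divided by basal fluorescence over 4 min; nearly all actives have a fitted effect of over 75% in size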
Muscarinic acetylcholine receptor M1 (Rattus norvegicus), sequence (P08482 whole entry, looked up): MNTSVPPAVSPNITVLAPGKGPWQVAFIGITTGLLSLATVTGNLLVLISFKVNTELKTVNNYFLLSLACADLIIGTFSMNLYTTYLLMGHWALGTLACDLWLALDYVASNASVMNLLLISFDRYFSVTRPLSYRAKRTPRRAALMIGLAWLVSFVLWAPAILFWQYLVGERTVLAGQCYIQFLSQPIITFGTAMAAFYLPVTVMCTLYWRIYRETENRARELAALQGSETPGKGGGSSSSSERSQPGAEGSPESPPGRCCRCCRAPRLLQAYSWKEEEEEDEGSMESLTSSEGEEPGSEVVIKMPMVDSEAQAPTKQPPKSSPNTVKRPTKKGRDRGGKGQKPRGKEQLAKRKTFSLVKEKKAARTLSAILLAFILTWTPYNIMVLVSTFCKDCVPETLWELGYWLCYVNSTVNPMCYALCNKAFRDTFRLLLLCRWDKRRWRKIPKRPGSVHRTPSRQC
In short: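 Quantitative HTS in CHO-M1 (rat receptor) cells: 10 min compound exposure ahead of 100 nM carbachol, Fluo-4 fluorescence followed 4 min, value expressed as peak-to-basal ratio.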

[10] = target: Pyruvate kinase (Leishmania mexicana) (UniProt Q27686); assay: qHTS Validation Assay for Inhibitors of Leishmania Mexicana Pyruvate Kinase (AID 945);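 further: 0% = DMSO only neutral control wells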
Pyruvate kinase (Leishmania mexicana), sequence (Q27686 2-499 E452W): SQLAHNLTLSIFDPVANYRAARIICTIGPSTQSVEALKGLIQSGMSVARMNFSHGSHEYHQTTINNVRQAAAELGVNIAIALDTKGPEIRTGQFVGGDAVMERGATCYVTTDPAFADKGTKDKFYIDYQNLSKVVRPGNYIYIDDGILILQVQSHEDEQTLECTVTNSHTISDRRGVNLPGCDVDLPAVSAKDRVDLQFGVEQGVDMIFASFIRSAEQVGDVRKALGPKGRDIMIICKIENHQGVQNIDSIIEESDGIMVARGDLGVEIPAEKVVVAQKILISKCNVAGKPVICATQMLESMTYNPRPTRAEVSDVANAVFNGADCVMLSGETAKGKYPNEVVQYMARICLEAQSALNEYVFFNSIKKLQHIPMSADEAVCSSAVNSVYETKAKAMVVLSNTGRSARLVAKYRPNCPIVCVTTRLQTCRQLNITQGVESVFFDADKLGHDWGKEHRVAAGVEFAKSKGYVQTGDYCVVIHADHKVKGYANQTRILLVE
In short: (§1)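 The enzyme is a highly purified E451W mutant of LmPYK used at 0.2 nM. It converts 0.5 mM PEP and 0.1 mM ADP over 1 h at room temperature; product ATP is quantified by luciferase luminescence relative to DMSO controls.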

[11] = target: Pyruvate kinase PKM (Homo sapiens) (UniProt P14618); assay: qHTS Assay for Activators of Human Muscle Pyruvate Kinase (AID 954; active means well fitted curve in the direction sought with a large enough effect, not every such curve was filed as active;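 further: 0% = uninhibited enzyme and -100% = no enzyme or full thiadiazolimine inhibition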)
Pyruvate kinase PKM (Homo sapiens), sequence (P14618 whole entry, looked up): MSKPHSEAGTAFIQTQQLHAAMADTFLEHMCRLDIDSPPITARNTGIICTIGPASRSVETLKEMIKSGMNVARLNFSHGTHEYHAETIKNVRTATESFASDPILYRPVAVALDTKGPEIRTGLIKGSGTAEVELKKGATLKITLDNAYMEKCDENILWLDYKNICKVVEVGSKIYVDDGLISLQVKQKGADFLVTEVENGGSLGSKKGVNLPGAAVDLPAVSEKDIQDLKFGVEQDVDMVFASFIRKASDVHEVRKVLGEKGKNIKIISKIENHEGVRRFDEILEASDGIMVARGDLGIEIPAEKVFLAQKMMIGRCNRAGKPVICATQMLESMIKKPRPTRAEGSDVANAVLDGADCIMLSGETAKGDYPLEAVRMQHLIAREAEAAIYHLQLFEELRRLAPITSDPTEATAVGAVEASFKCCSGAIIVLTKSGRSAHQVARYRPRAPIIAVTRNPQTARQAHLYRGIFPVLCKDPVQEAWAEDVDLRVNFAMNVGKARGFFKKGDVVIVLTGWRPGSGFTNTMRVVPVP
In short: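 Screening used highly purified human pyruvate kinase M2 under submaximal activity, with PEP at its Km and ADP below Km. After an hour at room temperature, ATP was read by luciferase luminescence.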

[12] = target: Alpha-galactosidase A (Homo sapiens) (UniProt P06280); assay: Counterscreen for Glucocerebrosidase Inhibitors: qHTS Assay for Human alpha-Galactosidase at pH 4.5 (AID 992); further: 0% is about no effect
Alpha-galactosidase A (Homo sapiens), sequence (P06280 whole entry, looked up): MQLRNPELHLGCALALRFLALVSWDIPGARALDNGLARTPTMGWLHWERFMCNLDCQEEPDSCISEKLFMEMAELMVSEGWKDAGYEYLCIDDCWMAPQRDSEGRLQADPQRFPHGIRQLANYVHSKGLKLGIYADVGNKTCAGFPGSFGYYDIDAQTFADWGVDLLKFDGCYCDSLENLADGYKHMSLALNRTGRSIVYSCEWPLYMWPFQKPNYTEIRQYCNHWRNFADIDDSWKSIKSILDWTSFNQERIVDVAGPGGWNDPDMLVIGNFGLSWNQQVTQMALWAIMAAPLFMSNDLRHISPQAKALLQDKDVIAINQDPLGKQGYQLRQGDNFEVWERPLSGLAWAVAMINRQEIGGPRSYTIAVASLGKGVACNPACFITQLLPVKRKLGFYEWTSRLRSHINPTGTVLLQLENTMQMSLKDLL
In short: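 Each compound is preincubated briefly with 2 nM enzyme before substrate addition (80 uM); plates then sit 20 min at ambient temperature, are quenched with 1M NaOH/1M glycine, and read fluorometrically.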

[13] = target: alpha-glucosidase (Oryza sativa, rice) (UniProt Q653V4); assay: Counterscreen for Glucocerebrosidase Inhibitors: qHTS Assay for Rice alpha-Glucosidase at pH 5.0 (AID 997);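 further: 0% = full activity with enzyme and -100% = basal without enzyme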
In short: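 Endpoint fluorogenic assay at pH 5.0: compounds (0.7 nM to 77 uM) titrated against 4 nM rice enzyme and 400 uM 4-MU-alpha-glucoside for 20 min at room temperature; NaOH/glycine stop, read ex 365/em 440 nm, Hill-fitted AC50.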

[14] = target: Glucocorticoid receptor (Homo sapiens) (UniProt P04150); assay: GR-EFC Redistribution (AID 451; calls by dose curve; further: potency means the concentration at half of the fitted maximal effect); conditions: CHO-K1 GR-EFC translocation, beta-gal luminescence, 2 h
In short: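 Translocation of GR-ED fusion to nuclear EA restores b-gal, read by luminescence after 1 h room-temperature detection. Engineered CHO-K1 biosensor cells, 1,000/well, exposed 2 h at 37 C to titrations up to 46 uM final.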

[15] = target: Mitogen-activated protein kinase 10 (Mus musculus) (UniProt Q61831); assay: JNK3 AlphaScreen Assay (AID 530; active means well fitted curve in either direction with a large enough effect, not every such curve was filed as active;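 further: kinase came from lysate of stimulated human HepG2 cells; signal reports phosphorylation of biotinylated GST-cJun 1-79 at Ser73 with 10 µM ATP; on the % scale 0 is the no-effect control and ±100 the full control effect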)
In short: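 Kinase buffer: 20 mM Tris-HCl pH 7.6, 10 mM MgCl2, 1 mM DTT, 0.1 mM Na3VO4, 0.01% Tween-20; ATP 10 uM. Substrate biotin-GST-cJun(1-79), enzyme from activated HepG2 lysates. Detection by Ser73 phospho-antibody AlphaScreen.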

[16] = NFAT Signaling Pathway (AID 444; active means well fitted curve in either direction with a large enough effect, not every such curve was filed as active); conditions: Jurkat NFAT-bla M1, carbachol, beta-lactamase ratio, 5 h; at 17.2 µM (top of the series) unless noted
In short: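 Read-out: CCF4 FRET ratio (460 nm/530 nm) after 1 h RT dye loading, used for %activity and AC50 from titration series. Cells: Jurkat NFAT-β-lactamase/M1 line, treated with compound plus 1 uM carbachol for 5 h, 37 °C.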

[17] = target: Cytochrome P450 2C9 (Homo sapiens) (UniProt P11712); assay: qHTS Assay for Inhibitors and Substrates of Cytochrome P450 2C9 (AID 883); further: on the % scale 0 is the no-effect control and ±100 the full control effect; nearly all actives have a fitted effect of over 60% in size
In short: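 Inhibition of CYP2C9 is scored as loss of luminescence, with 57uM sulphaphenazole defining 100% inhibition. Substrate Luciferin-H is used at 100uM, equal to its KM; enzyme at 10nM in 25mM KPO4, 60 min at 37C with NADPH regeneration.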

[18] = target: Cytochrome P450 3A4 (Homo sapiens) (UniProt P08684); assay: qHTS Assay for Inhibitors and Substrates of Cytochrome P450 3A4 (AID 884); further: on the % scale 0 is the no-effect control and ±100 the full control effect; nearly all actives have a fitted effect of over 50% in size
Cytochrome P450 3A4 (Homo sapiens), sequence (P08684 whole entry, looked up): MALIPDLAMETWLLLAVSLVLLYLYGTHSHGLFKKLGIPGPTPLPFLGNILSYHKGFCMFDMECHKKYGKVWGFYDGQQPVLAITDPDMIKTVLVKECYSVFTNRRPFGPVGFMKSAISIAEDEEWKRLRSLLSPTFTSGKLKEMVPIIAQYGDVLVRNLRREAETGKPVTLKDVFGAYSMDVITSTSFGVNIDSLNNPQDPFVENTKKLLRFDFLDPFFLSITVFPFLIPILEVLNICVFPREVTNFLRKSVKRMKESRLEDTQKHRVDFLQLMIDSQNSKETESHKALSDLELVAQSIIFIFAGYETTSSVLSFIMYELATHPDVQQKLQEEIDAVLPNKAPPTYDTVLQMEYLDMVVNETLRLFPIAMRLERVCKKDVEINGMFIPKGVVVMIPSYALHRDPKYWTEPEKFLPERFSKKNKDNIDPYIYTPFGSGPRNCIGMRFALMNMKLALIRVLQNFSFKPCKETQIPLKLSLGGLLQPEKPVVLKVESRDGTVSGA
In short: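 Luminescent readout of luciferin produced by CYP3A4 (20 nM) dealkylation of Luciferin-PPXE, 25 uM (its KM). NADPH-driven reaction ran 60 min at RT after 10 min compound preincubation; data scaled to 57 uM ketoconazole as 100% inhibition.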

[19] = target: Cytochrome P450 2D6 (Homo sapiens) (UniProt P10635); assay: qHTS Assay for Inhibitors and Substrates of Cytochrome P450 2D6 (AID 891);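 further: luciferin methyl ether substrate demethylated by CYP2D6 with NADPH regeneration; on the % scale 0 is the no-effect control and ±100 the full control effect; nearly all actives have a fitted effect of over 60% in size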
In short: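 Luminescent read-out of luciferin formed by 5 nM human CYP2D6 demethylating 30 uM Luciferin-ME EGE (Km level) over 60 min at room temperature after NADPH regeneration addition. Data normalized to full inhibition by 1.43 uM quinidine.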

[20] = target: Cytochrome P450 2C19 (Homo sapiens) (UniProt P33261); assay: qHTS Assay for Inhibitors and Substrates of Cytochrome P450 2C19 (AID 899); further: on the % scale 0 is the no-effect control and ±100 the full control effect; nearly all actives have a fitted effect of over 60% in size
In short: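 5nM enzyme + 10uM Luciferin-H EGE (=KM), 50mM KPO4; cpd pin-transferred, 10 min 37C; NADPH regen, 60 min 37C; stopped w/ luciferin detection reagent, 20 min; luminescence. Normalized to 57uM ketoconazole (AC100).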

[21] = target: Muscarinic acetylcholine receptor M1 (Rattus norvegicus) (UniProt P08482); assay: qHTS Assay for Antagonists of Acetylcholine Muscarinic M1 Receptor: Measurement of IP-One Response (AID 944); further: nearly all actives have a fitted effect of over 75% in size
In short: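 Antagonism was measured as loss of carbachol-driven (EC80) IP1 accumulation in CHO cells carrying rat M1, using a homogeneous IP-One TR-FRET kit read at 620 and 665 nm.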

[22] = target: Pyruvate kinase PKM (Homo sapiens) (UniProt P14618); assay: qHTS Assay for Inhibitors of Human Muscle Pyruvate Kinase (AID 958)
In short: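 Enzyme was run at intermediate activity so both inhibitors and activators could be detected. ATP formed from ADP and PEP by 0.1 nM human PKM2 during a 1 h room-temperature incubation was quantified by coupled luciferase luminescence.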

[23] = target: Pyruvate kinase (Leishmania mexicana) (UniProt Q27686); assay: qHTS Validation Assay for Activators of Leishmania Mexicana Pyruvate Kinase (AID 959)
In short: as §1

Cc1nn(-c2ccccc2)c2c1C(c1ccc(F)cc1F)C(C#N)=C(N)O2 (stereo not drawn)
inactive: activity change, negative = inhibition [1] 4.8% | Potency [2] > 20.6 µM | activation [3] -12.7%

Cc1cc(C)c(/C=C2/C(=O)Nc3ccccc32)[nH]1
active: Potency [4] 0.794 µM
inactive: activity, negative = inhibition [5] -25.4% [at 38 µM] | Potency [6] | outcome [7] | Potency [8] | Potency [9] | Potency [10] | outcome [11] | outcome [12] | outcome [13]

Cc1cc(C)c(C#N)c(SCc2[nH]nc3c2C(c2ccccc2)C(C#N)=C(N)O3)n1 (stereo not drawn)
inactive: activity change, negative = inhibition [1] -21.7% | Potency [2] > 20.6 µM | activation [3] -8.62%

C[C@@H]1C(=O)O[C@@H]2C[C@@]34[C@H]5C[C@@H](C(C)(C)C)[C@@]36[C@@H](OC(=O)[C@@H]6O)O[C@]4(C(=O)O5)[C@@]12O
inactive: Potency [4] | Potency [2] > 46 µM | Potency [14] > 46 µM | Potency [15]

Nc1ncnc2c1ncn2[C@@H]1O[C@@H](COP(=O)(O)OP(=O)(O)OP(=O)(O)OP(=O)(O)OC[C@@H]2O[C@@H](n3cnc4c(N)ncnc43)[C@@H](O)[C@H]2O)[C@H](O)[C@@H]1O
inactive: Potency [4] | activity change, negative = inhibition [16] -0.343% [at 38 µM] | activity, negative = inhibition [5] 32% [at 38 µM] | Potency [2] > 46 µM | Potency [14] > 46 µM | Potency [15] | Potency [6] | outcome [7] | Potency [17] | Potency [18] | Potency [19] | Potency [20] | Potency [21] | Potency [10] | Potency [22] | outcome [12] | outcome [13]
active: Potency [23] 12.6 µM
